Test results as given in the supplement of paper PMC8728848.
About 410 targets per protein were measured; listed, in parts, are those with the strongest signals and a random draw of the rest.

Key:
Assay in all cases: glycan array binding signal (z-score within array); higher = stronger binding
Conditions in all cases: glycan notation: IUPAC condensed, linker removed
[1] = tested on: GlcNAc(b1-3)Gal(b1-4)GlcNAc
Procedure, shortened: (§1)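 The binding signal is a Z-score computed within each array and averaged over linkers. Arrays of the same protein sequence at different concentrations or buffers were also averaged together. Data originate from 3228 arrays in the Consortium for Functional Glycomics database, kept only where the protein sequence was available.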

Kdn(a2-3)Gal(b1-3)GlcNAc = tested on: Kdn(a2-3)Gal(b1-3)GlcNAc
Procedure, shortened: as §1

GlcNAc(b1-3)Gal(b1-4)Glc = tested on: GlcNAc(b1-3)Gal(b1-4)Glc
Procedure, shortened: as §1

GlcNAc(b1-3)GalNAc = tested on: GlcNAc(b1-3)GalNAc
Procedure, shortened: as §1

[2] = tested on: GlcNAc(b1-3)[GlcNAc(b1-6)]Gal(b1-4)GlcNAc
Procedure, shortened: as §1

GlcNAc(b1-6)GalNAc = tested on: GlcNAc(b1-6)GalNAc
Procedure, shortened: as §1

[3] = tested on: GlcNAc(b1-3)[GlcNAc(b1-6)]GalNAc
Procedure, shortened: as §1

[4] = tested on: GlcNAc(b1-4)GlcNAc(b1-4)GlcNAc(b1-4)GlcNAc(b1-4)GlcNAc
Procedure, shortened: as §1

[5] = tested on: GlcNAc(b1-4)Gal(b1-4)GlcNAc
Procedure, shortened: as §1

GlcNAc(b1-4)GlcNAc = tested on: GlcNAc(b1-4)GlcNAc
Procedure, shortened: as §1

[6] = tested on: Man(a1-2)Man(a1-3)[Man(a1-2)Man(a1-6)]Man(a1-6)[Man(a1-2)Man(a1-2)Man(a1-3)]Man(b1-4)GlcNAc(b1-4)GlcNAc
Procedure, shortened: as §1

Kdn(a2-3)Gal(b1-4)GlcNAc = tested on: Kdn(a2-3)Gal(b1-4)GlcNAc
Procedure, shortened: as §1

[7] = tested on: Man(a1-2)Man(a1-6)[Man(a1-3)]Man(a1-6)[Man(a1-2)Man(a1-2)Man(a1-3)]Man(b1-4)GlcNAc(b1-4)GlcNAc
Procedure, shortened: as §1

[8] = tested on: Man(a1-2)Man(a1-2)Man(a1-6)[Man(a1-3)]Man
Procedure, shortened: as §1

[9] = tested on: Man(a1-2)Man(a1-3)[Man(a1-2)Man(a1-6)]Man(a1-6)[Man(a1-2)Man(a1-2)Man(a1-3)]Man
Procedure, shortened: as §1

[10] = tested on: Man(a1-2)Man(a1-3)[Man(a1-6)]Man(a1-6)[Man(a1-2)Man(a1-3)]Man(b1-4)GlcNAc(b1-4)GlcNAc
Procedure, shortened: as §1

[11] = tested on: Man(a1-2)Man(a1-6)[Man(a1-3)]Man(a1-6)[Man(a1-2)Man(a1-2)Man(a1-3)]Man
Procedure, shortened: as §1

For AgI/IIC123-GFP (Streptococcus mutans), the “glycan array binding signal (z-score)” value [1] was -0.479 and the “glycan array binding signal (z-score)” value (Kdn(a2-3)Gal(b1-3)GlcNAc) was -0.106.
With Epa22 the “glycan array binding signal (z-score)” value (GlcNAc(b1-3)Gal(b1-4)Glc) was -0.695 and the “glycan array binding signal (z-score)” value (GlcNAc(b1-3)GalNAc) was -0.435.
In the case of Wza (Escherichia coli), P0A930, the “glycan array binding signal (z-score)” value [2] is reported as 3.12.
In the case of GspB (Streptococcus gordonii), Q939N5, the “glycan array binding signal (z-score)” value [2] is reported as -0.418 and the “glycan array binding signal (z-score)” value (GlcNAc(b1-6)GalNAc) is reported as -0.73.
With BambL (Burhholderia ambifaria), Q0B4G1 the “glycan array binding signal (z-score)” value [3] was -0.313 and the “glycan array binding signal (z-score)” value [4] was -0.314.
LcI (Legionella pneumophila) was tested, and the “glycan array binding signal (z-score)” value [5] was 4.
“SpGH101 (Streptococcus pneumoniae), Q8DR60” was tested, and the “glycan array binding signal (z-score)” value (GlcNAc(b1-4)GlcNAc) was -0.14 and the “glycan array binding signal (z-score)” value [6] was -0.2.
For “SiiE (Salmonella typhimurium), A0A0H3NVH0”, the “glycan array binding signal (z-score)” value (Kdn(a2-3)Gal(b1-4)GlcNAc) was 2.58 and the “glycan array binding signal (z-score)” value [7] was -0.297.
With Actinohivin (Actinomycete K97) the “glycan array binding signal (z-score)” value [8] was 16.1, the “glycan array binding signal (z-score)” value [6] was 3.83 and the “glycan array binding signal (z-score)” value [9] was 12.4. For the same substance, the “glycan array binding signal (z-score)” value [10] was 3.51, the “glycan array binding signal (z-score)” value [7] was 6.4 and the “glycan array binding signal (z-score)” value [11] was 8.54.
